Experimental data as given in article PMC12864922, “TDP-43 directly inhibits mRNA accumulation in neurites through modulation of mRNA stability”.
Whole data set: some 9,900 sequences, median “r (bound/input frequency ratio)” near 0.7, cut for the highest 2% near 6.5. Shown is part of a subset that was picked to be rich in the highest values.

B1: ENSMUSG00000031028.667|Tub|229:233 (ssRNA)
RNA: GGGAGUUCUACAGUCCGACGAUCGCUUCGAUAUCCGCAUGCUAAGGACAGGCAAAAUUUCUCUAGCUGAGAGCACACUUAGCCAGUUUUCACGCCUAGAACAUAUAUGUCGAUUUGCACAUGAUUGUCUUUUCCUAUUUUGGAGUGGUCAGACAUUUUAUUUUUGUUCAAAAUUAUCUGGAGUUUUAGACAAACUUGCAAAACUGUGCUUUUAUUAAGUGACUUUUUGAAUAAACUUUUUGGUAUUCUGAAGCAAAUGUAUUUAUUUAUUGCAUACUGCAAUGACAAACUUGGUAUUUUCCCACUCUUGCGGUCGCACUAGUGUGGAAUUCUCGGGUGUCAAGG
B2: ENSMUSG00000058297.445|Spock2|189:193 (ssRNA)
RNA: GGGAGUUCUACAGUCCGACGAUCGCUUCGAUAUCCGCAUGCUAUGGUGGGGCUGAAGGUUCCCAAGUAGCUUCUAGUUAAGCAAGCUUCGUGUUUCCUCAGGAGCAAGGUCACACAGGUCAGAUUAUUGUCGGUCCUGCGGGCCUCAUCCUUGAAUAAGCUGCCUGCCCAGUUCCUCCAUCCGUGUUCCUGCCUGCUCCCGUUCCCUUGUUGCGGGCAGGAGAGGUAGGGCACACAUGGAAAGAGUUCAACCAAAUUACGGCAGCACCACAUCUUGCCGAGCCCUGGAGCUGCCCUACUAAGACUCUUGCGGUCGCACUAGUGUGGAAUUCUCGGGUGUCAAGG
B3: ENSMUSG00000028439.22|Fam219a|136:142 (ssRNA)
RNA: GGGAGUUCUACAGUCCGACGAUCGCUUCGAUAUCCGCAUGCUACGCUGACCUGGGCCCGGUGGGAUGCAGCAGGAGAGACCCCUACCCUGCUGGUCCACUGGUCCCCAGCCCCGCGCCUCUUAGAGCCGCCAACCUCGUAACAGUCAUUGCUUCCUCCUAUGGUAGGACGUGUACCUCACACACAUCAAGGAGCCGGAGAAACCAAAACCGGGUCUGUCUCCAGCCCCGGGGCUGAGGAGGGGUGGGCACUGUUUGUUCGGUUACUUGGGGGGAACCACACCCAAGCACCCUGCCACCUCUCCCUCUUGCGGUCGCACUAGUGUGGAAUUCUCGGGUGUCAAGG
B4: ENSMUSG00000061578.153|Ksr2|12:16;34:49;85:89 (ssRNA)
RNA: GGGAGUUCUACAGUCCGACGAUCGCUUCGAUAUCCGCAUGCUAGACGGUCCUGGCAUACCAUGAUGGGUUACAUGGCACACACACACACACAAACUGUUUACAAUGGUCUCCCUGCCUCUCACGGGCACACAUCCAGGAGAAUGCACAUAGAGAGGUUCUGUGGUCUCUGCUGUCGCCUGGUGCUGAAUCCUGAGUGGUUUCCCCACUGAGGACCCUGUGACCCUGUGACCCUUGGCCCCUCCCUUAUUGUGCACACUCAGCACCCCAUCUUCCAAGCCUUUCUUCAUCCCCCACCUUCUUUUCUCUUGCGGUCGCACUAGUGUGGAAUUCUCGGGUGUCAAGG

Each binder was assayed against TDP-43 (Homo sapiens, UniProt Q13148 1-414) (assay: RNA Bind-n-Seq with designed 260-mer pool; 25 mM Tris-HCl, 150 mM KCl, 3 mM MgCl2, BSA (printed 500 mg/mL), 20 units/mL SUPERase IN; pH not stated; 500 nM RNA pool, 1 h, 4 C; TDP-43 5, 50, 500 nM; high values mean tight binding). Conditions: protein: recombinant; tags: SBP (GST cleaved off with PreScission; pGEX-GST-SBP).
Sequence of TDP-43 (Q13148 whole entry): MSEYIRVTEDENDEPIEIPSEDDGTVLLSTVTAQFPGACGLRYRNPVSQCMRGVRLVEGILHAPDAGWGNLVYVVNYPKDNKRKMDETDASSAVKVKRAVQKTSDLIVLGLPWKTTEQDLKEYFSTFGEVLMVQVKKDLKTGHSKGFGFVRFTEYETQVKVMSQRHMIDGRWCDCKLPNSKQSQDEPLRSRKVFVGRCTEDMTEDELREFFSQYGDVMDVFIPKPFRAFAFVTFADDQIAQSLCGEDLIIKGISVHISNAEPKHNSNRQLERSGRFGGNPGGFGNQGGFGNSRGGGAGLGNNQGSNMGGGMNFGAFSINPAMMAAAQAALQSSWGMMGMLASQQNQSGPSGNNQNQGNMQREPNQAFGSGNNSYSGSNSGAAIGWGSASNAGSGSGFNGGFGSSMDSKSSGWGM
Outline: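 Streptavidin beads captured recombinant SBP-tagged TDP-43 at 5, 50 or 500 nM, and the beads were incubated for 1 h at 4 °C with 500 nM of an in vitro-transcribed pool of 260-nt 3′ UTR oligos in 25 mM Tris-HCl, 150 mM KCl, 3 mM MgCl2, BSA and SUPERase IN. After washing, bound RNA was eluted with biotin, reverse transcribed, PCR-amplified and sequenced. Binding is reported as R, the mapped-read-normalized abundance of each oligo in the bound sample divided by its abundance in the input. Two independent protein batches served as duplicates.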

Binder | binding signal
B1 | 0.0728 R (bound/input frequency ratio)
B2 | 0.0933 R (bound/input frequency ratio)
B3 | 0.559 R (bound/input frequency ratio)
B4 | 1.47 R (bound/input frequency ratio)
